Measurements taken from paper PMC5540273 (PLoS ONE, 2017).

Assays:
Settings in all cases: concentration: 1 μM, replicates: in singlicate; n = 1
FLT1 = tested on: FLT1
FLT3-autoinhibited = tested on: FLT3-autoinhibited
FLT3 = tested on: FLT3
FLT4 = tested on: FLT4
FRK = tested on: FRK
FYN = tested on: FYN
GAK = tested on: GAK
GCN2(Kin.Dom.2,S808G) = tested on: T1, GCN2(Kin.Dom.2,S808G)
T1 construct: gene EIF2AK4

GRK1 = tested on: GRK1
GRK2 = tested on: T2, GRK2
T2 construct: gene ADRBK1
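Also: KINOMEscan kinase panel screen.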

SMILES	%Inh (FLT1) [%]	%Inh (FLT3-autoinhibited) [%]	%Inh (FLT3) [%]	%Inh (FLT4) [%]	%Inh (FRK) [%]	%Inh (FYN) [%]	%Inh (GAK) [%]	%Inh (GCN2(Kin.Dom.2,S808G)) [%]	%Inh (GRK1) [%]	%Inh (GRK2) [%]
COC(=O)c1cccc(NC(=O)NC2CCN(c3ccnc(Nc4ccc(F)cc4)n3)C2)c1 (centres unmarked) [GSK1379725]	24	0	0	0	13	15	0	0	5	0
Cc1ccccc1Cn1ccn2c(=O)cc(N3CCOCC3)nc12 [GSK2269905]	10	2	0	0	14	26	1	4	0	0
CC(=O)c1cccc(NC(=O)NC2CCN(c3ccnc(Nc4ccc(F)cc4)n3)C2)c1 (centres unmarked) [GSK1379710]	27	11	0	12	0	27	5	0	0	10
FC(F)(F)c1ccccc1-c1cc(-c2c[nH]nc2-c2ccccn2)ccn1 [GW679396]	18	0	0	0	17	0	27	0	0	0
O=C(Nc1n[nH]c2nc(-c3cccs3)c(Br)cc12)C1CC1 [SB-735297]	8	19	81	0	0	0	0	0	10	0
c1ccc(-c2ccnc3[nH]ccc23)cc1 [SB-693578]	1	8	0	8	0	0	90	0	6	0
CNC(=O)c1ccc(C)c(-n2c(C)cc(OCc3ccc(F)cc3F)c(Br)c2=O)c1	2	0	0	0	0	0	0	0	0	4
COc1ccc(CSc2nnc(-c3ccc4c(c3)CCO4)o2)cc1	0	0	0	0	0	0	0	33	0	0
CNCc1ccc2nc(NC(=O)c3ccc(C(C)(C)C)cc3)cn2c1	27	19	66	29	1	6	5	0	13	39
CS(=O)(=O)CCNCc1nc(-c2ccc3ncnc(Nc4ccc(OCc5ccccc5)c(Cl)c4)c3c2)cs1.Cl [GW582764]	5	0	0	0	2	0	0	0	0	0
COc1nccc(-c2c(-c3ccc(F)cc3)ncn2CCCN2CCOCC2)n1 [SB-282852]	10	4	0	0	0	0	0	1	29	2
Cc1nccc(-c2c(-c3ccc(F)cc3)ncn2CCCN2CCOCC2)n1.Cl [SB-282975]	21	19	6	23	2	9	9	0	78	0
Fc1ccc(-c2nc3n(c2-c2ccncc2)CCS3)cc1 [GI98581]	35	0	0	12	14	22	53	3	0	0
Cc1cnc(N)c(/C=C/c2cncc(C(=O)NCCc3ccc(Cl)cc3Cl)c2)c1.Cl [GSK190937]	0	0	2	7	6	20	29	3	0	0
Cc1cccc2c(-c3ccncn3)c(-c3ccc(F)cc3)nn12 [GW515532]	32	12	0	10	0	1	76	18	3	0
O=c1cc(N2CCOCC2)nc2n(Cc3cccc(Cl)c3Cl)c3ccccc3n12 [GSK2299009]	41	9	28	16	0	17	19	0	0	0
Cn1cnc2c(N)ncnc21 [SKF-97623]	0	100	0	0	0	0	0	27	0	29
CNc1cc(-c2ccc3c(N)n[nH]c3c2)nc(N)n1 [GSK2224810]	15	16	0	2	7	20	9	0	6	0
Cc1ccc(NC(=O)Nc2ccccc2)cc1-c1ccc(C(=O)Nc2ccncc2)cc1 [GSK1398471]	32	0	36	21	61	33	4	50	2	0
O=C1NC(=O)C(c2ccc(Cl)cc2)=C1Nc1cccc(Cl)c1 [SB-317651]	0	11	0	0	0	0	0	2	11	0
Cc1ccc(NC(=O)c2ccc(Cl)cc2)cc1-c1ccc(C(=O)Nc2ccncc2)cc1 [GSK1398467]	37	0	0	2	30	0	1	0	0	0
Cn1cncc1-c1cc2c(Nc3ccc(OCc4ccccc4)cc3)ncnc2cn1 [GW281179]	19	0	0	0	6	28	0	1	0	9
COc1ccc(Nc2nccc(N3CCC(NC(=O)c4cc5ccccc5s4)C3)n2)cc1 (centres unmarked) [GSK1379738]	14	0	0	3	0	41	0	0	0	0

SMILES	%Inh (FLT1) [%]	%Inh (FLT3-autoinhibited) [%]	%Inh (FLT3) [%]	%Inh (FLT4) [%]	%Inh (FRK) [%]	%Inh (FYN) [%]	%Inh (GAK) [%]	%Inh (GCN2(Kin.Dom.2,S808G)) [%]	%Inh (GRK1) [%]	%Inh (GRK2) [%]
CN1c2ccc(-c3ccc(C(N)=O)cc3)cc2-c2[nH]ncc2S1(=O)=O	5	27	31	0	0	3	6	33	1	0
COc1ccc2cc(-c3nc(-c4ccccc4C(C)C)[nH]c3-c3ccncc3)ccc2c1 [SB-660566]	19	4	0	22	8	12	40	4	0	0
COC(=O)C(Cc1ccccc1)NC(=O)NC1CCN(c2ccnc(Nc3ccc(F)cc3)n2)C1 (centres unmarked) [GSK1379714]	33	5	2	0	0	0	0	6	100	0
CNc1nc(-c2ccc3c(N)n[nH]c3c2)cc(N2C[C@@H](C(=O)Nc3ccccc3)CC[C@H]2C)n1 [GSK2298859]	35	0	0	12	0	2	0	0	100	0
Cn1cncc1C(=O)NC1CCN(c2ccnc(Nc3ccc(F)cc3)n2)C1 (centres unmarked) [GSK1379717]	12	1	0	99.1	0	42	0	0	18	0
COc1ccc(Nc2nccc(-c3ccc(NC(=O)c4cc5cc(F)ccc5[nH]4)cc3)n2)cc1 [GSK1229496]	4	0	0	9	0	0	0	0	3	9
COc1cccc(C2=C(Nc3cc(Cl)c(O)c(Cl)c3)C(=O)NC2=O)c1 [SB-390767]	20	0	0	10	20	30	100	0	3	0
O=c1cc(N2CCOCC2)nc2n(Cc3ccccc3F)ccn12 [GSK2297428]	24	0	0	2	20	0	0	0	0	0
COC(=O)c1cccc(NC(=O)NC2CCN(c3ccnc(Nc4ccc(OC)cc4)n3)C2)c1 (centres unmarked) [GSK1379746]	26	0	0	4	11	8	0	0	0	0
O=C1NC(=O)C(c2ccc(Cl)cc2)=C1Nc1ccc(O)cc1 [SB-340867]	0	0	6	0	0	0	0	0	0	0
Nc1cccc(-c2ccc3c(N)n[nH]c3c2)n1 [GSK2192730]	0	13	0	0	0	29	17	0	21	0
CC(=O)c1c(C)c2cnc(Nc3ccn(C)n3)nc2n(C2CCCC2)c1=O	4	2	0	0	28	0	0	36	0	17
Fc1ccc(-c2nn3cccc(F)c3c2-c2ccncc2)cc1 [GW475620]	27	2	0	25	14	16	65	0	0	6
NS(=O)(=O)c1cccc(N/C=C2\C(=O)Nc3ccc(S(=O)(=O)Cc4c(Cl)cccc4Cl)cc32)c1 [GSK398099]	12	0	0	0	0	35	18	0	0	0
CS(=O)(=O)Cc1ccc(Nc2nccc(-c3c(-c4cccc(NC(=O)C5CCCCC5)c4)nn4ncccc34)n2)cc1 [GSK350559]	63	25	88	52	4	1	14	0	0	44
CCn1c(-c2c(N)noc2C)nc2cnccc21 [SB-737856]	20	0	0	0	11	3	21	7	0	0
CC(C)c1ccc(O)cc1Nc1ccnc2ccc(C(F)(F)F)cc12 [GW482059]	21	9	1	10	9	20	0	0	0	14
Cl.Cl.Cl.N#Cc1ccc(CCNc2nccc(-c3cccc(CN4CCNCC4)c3)n2)cc1 [GSK2137462]	17	0	38	2	4	38	26	11	0	0
CC(C)c1cc(-c2ccc3c(N)n[nH]c3c2)nc(N)n1 [GSK2250882]	4	0	0	0	0	22	13	0	0	0
Cc1ccc(-c2nc(Nc3ccncc3)c3ccccc3n2)s1 [GSK189015]	39	17	23	10	7	0	53	13	9	1
Cc1ccc(NC(=O)Nc2ccc(Cl)c(C(F)(F)F)c2)cc1-c1ccc(C(=O)Nc2ccncc2)cc1 [GSK1398470]	23	0	27	0	42	44	14	15	0	0
Fc1ccc(-c2nc[nH]c2-c2ccncc2)cc1 [SB-217360]	0	0	5	9	0	0	57	0	25	0
O=C(Nc1n[nH]c2nc(-c3ccco3)c(Br)cc12)C1CCN(Cc2ccccc2)C1.O=C(O)[C@H](O)[C@@H](O)C(=O)O (centres unmarked) [SB-742034]	0	10	7	6	0	0	8	0	42	0

SMILES	%Inh (FLT1) [%]	%Inh (FLT3-autoinhibited) [%]	%Inh (FLT3) [%]	%Inh (FLT4) [%]	%Inh (FRK) [%]	%Inh (FYN) [%]	%Inh (GAK) [%]	%Inh (GCN2(Kin.Dom.2,S808G)) [%]	%Inh (GRK1) [%]	%Inh (GRK2) [%]
CCc1ccc(-c2ccc3c(c2)-c2n[nH]cc2S(=O)(=O)N3C)cc1	14	4	56	0	2	14	0	24	6	0
COc1cc2ncnc(Nc3cccc(Br)c3)c2cc1OC.Cl [GI230329]	21	0	0	0	15	16	87	0	0	36
COc1ccc(-c2coc3ccc(-c4nnc(C)o4)cc23)cc1	0	0	0	0	0	2	0	0	12	0
Nc1ncnc2occ(-c3ccc4c(c3)CCN4C(=O)Cc3cc(F)ccc3F)c12 [GSK2645446]	6	0	0	1	0	0	0	0	0	0
COc1ccc(Nc2nccc(N3CCC(NC(=O)C(C)c4ccc(Cl)cc4)CC3)n2)cc1 (centres unmarked) [GSK1379812]	26	0	0	2	0	12	1	0	0	0
Nc1nccc(-c2c(-c3ccc(F)cc3)ncn2C2CCN(Cc3ccccc3)CC2)n1 [SB-219980]	0	18	0	0	10	0	12	1	27	36
CCn1c(-c2ccccc2)nc2cnccc21 [SB-733416]	53	0	0	27	27	14	0	0	6	0
CC(=O)c1c(C)c2cnc(Nc3ccc(N4CCNCC4)cn3)nc2n(C2CCCC2)c1=O	0	0	0	0	7	0	0	0	10	0
O=C(Nc1n[nH]c2nc(-c3cccs3)c(Br)cc12)C1CCCC1 [SB-743341]	10	34	39	0	5	6	0	0	26	0
CSc1ccc(-c2nc3n(c2-c2ccncc2)CCC3)cc1 [SKF-105561]	7	7	8	0	0	0	10	2	8	0
COc1cccc(CNC(=O)NC2CCN(c3ccnc(Nc4ccc(F)cc4)n3)C2)c1 (centres unmarked) [GSK1379723]	31	0	0	12	16	0	12	0	13	0
CNc1nc(-c2ccc3c(N)n[nH]c3c2)cc(N2C[C@@H](C(=O)NC3CCCCC3)OC[C@H]2C)n1 [GSK2375584]	25	20	0	0	4	6	0	0	12	0
Cc1c(Cn2c(C)c(C)n3c(=O)cc(N4CCOCC4)nc23)cccc1C(F)(F)F [GSK2328680]	8	0	0	0	6	2	8	0	9	0
COc1ccc(Nc2nccc(N3CCC(NC(=O)C(C)c4ccc(Cl)cc4)C3)n2)cc1 (centres unmarked) [GSK1379735]	21	5	10	5	0	15	11	9	7	0
COC(=O)C(NC(=O)NC1CCN(c2ccnc(Nc3ccc(F)cc3)n2)C1)c1ccccc1 (centres unmarked) [GSK1379712]	14	8	0	0	0	31	0	2	0	4
Cc1c(Cn2c3ccccc3n3c(=O)cc(N4CCOCC4)nc23)cccc1C(F)(F)F [GSK2306394]	27	17	11	18	0	20	18	5	0	0
COc1cccc(NC(=O)Nc2ccc(C)c(-c3ccc(C(=O)Nc4ccncc4)cc3)c2)c1 [GSK1398474]	37	0	25	41	10	25	0	0	28	0
Cc1ccccc1-c1cc(-c2c[nH]nc2-c2ccccn2)ccn1 [GW680061]	6	0	0	11	13	18	11	25	7	0
CS(=O)(=O)CCNCc1nc(-c2ccc3ncnc(Nc4ccc5c(cnn5Cc5ccccc5)c4)c3c2)cs1.Cl.Cl [GW569716]	20	0	0	0	9	0	0	1	0	0
CC[C@@H]1CO[C@H](C(=O)Nc2ccccc2)CN1c1cc(-c2ccc3c(N)n[nH]c3c2)nc(NC)n1 [GSK2376236]	28	0	0	20	0	39	26	0	0	0
COc1ccc(Nc2nccc(NCCNC(=O)Nc3cc(C)ccc3C)n2)cc1 [GSK1379899]	29	2	0	8	0	0	0	4	0	0
Cc1ccc(NC(=O)Nc2ccc(Cl)cc2)cc1-c1ccc(C(=O)Nc2ccncc2)cc1 [GSK1398472]	27	3	22	0	31	0	0	17	0	0
